# Source: PubChem BioAssay (NCI)
# Several values for one entry are separate records, joined by “and”; a condition that tells them apart may be missing. Equal entries are not always repeated. About 83,000 compounds went through this panel and 20% of them were active in at least one assay; those are over-represented in the sample as a whole.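 Results are percent growth after 48 hours of single-concentration exposure. 100 means growth as in untreated cells, lower positive values show inhibition; negative values down to -100 show cell death.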 A number with no mark means an inactive call. Activity calls are given as the source filed them. Rule for the calls: active = growth percent below 10; inactive = the rest.
# Key:
# Assay in all cases: NCI-60 one-dose screen, 48 h (100 = growth as untreated, 0 = no growth, -100 = all killed)
# Conditions in all cases: 10 µM unless noted
# [1] = system: MOLT-4 leukemia
# [2] = system: SR leukemia
# [3] = system: RPMI-8226 leukemia
# [4] = system: OVCAR-8 ovarian
# [5] = system: OVCAR-5 ovarian
# [6] = system: OVCAR-4 ovarian
# [7] = system: SK-OV-3 ovarian
# [8] = system: IGROV1 ovarian
# [9] = system: HS 578T breast
# [10] = system: NCI/ADR-RES ovarian
# [11] = system: T-47D breast
# [12] = system: BT-549 breast
# [13] = system: SW-620 colon
# [14] = system: MCF7 breast
# [15] = system: HCT-116 colon
# [16] = system: HCC-2998 colon
# [17] = system: KM12 colon
# [18] = system: OVCAR-3 ovarian
# [19] = system: MDA-MB-435 melanoma
Compound,growth [1],growth [2],growth [3],growth [4],growth [5],growth [6],growth [7],growth [8],growth [9],growth [10],growth [11],growth [12],growth [13],growth [14],growth [15],growth [16],growth [17],growth [18],growth [19]
O=[N+]([O-])c1ccc(CI)cc1,14.7%,34.4%,53.2%,84.4%,96.8%,102%,116%,115%,111%,70.9%,73.3%,98.6%,26.4%,21.7%,1.59% (active),108%,106%,,
COC1C(O)CC(OC2CC(Oc3cc4cc5c(c(O)c4c(O)c3C)C(=O)[C@@H](OC3CC(OC4CC(OC6CC(C)(O)C(OC(C)=O)C(C)O6)C(O)C(C)O4)C(O)C(C)O3)[C@H]([C@H](OC)C(=O)[C@@H](O)[C@@H](C)O)C5)OC(C)C2OC(C)=O)OC1C (stereo partly drawn),1.77% (active),1.63% (active),-30.8% (active),,-67% (active),4.26% (active),12.2%,-23.8% (active),,-33.9% (active),,-68.3% (active),-16.1% (active),-18.4% (active),0.84% (active),,-34.6% (active),-9.73% (active),-100% (active)
C[C@]12CC[C@H]3[C@@H](CC=C4c5nc(N)sc5CC[C@@]43C)[C@@H]1CC[C@@H]2O,103%,91.6%,,99.5%,107%,95.7%,103%,114%,105%,102%,,99.5%,90.1%,104%,92.1%,,102%,99.6%,92.9%
CC(=O)C(N)Cc1ccccc1 (stereo not drawn),101%,93.7%,79.6%,91.8%,105%,99.1%,83.1%,107%,,,78.3%,96%,,93.6%,86.3%,96.3%,106%,114%,
C[C@@H]1C/C=C\C(=O)O[C@H](/C=C/C#C/C=C/C(C)(C)[C@@H](O)c2cccc(O)c2Br)[C@@H](C)/C=C/[C@H](C)C[C@H](OC(N)=O)C1,19.7%,5.45% (active),,20.3%,46.8%,50.3%,55.9%,48.6%,54.8%,,,43.8%,30.4%,18.6%,14.2%,28.2%,40.3%,41.5%,19.2%
CN1[C@@H](CC(=O)c2ccccc2)CCC[C@H]1CC(=O)c1ccccc1,111%,111%,,93.3%,101%,107%,117%,26.5%,83%,99%,103%,,112%,93.3%,101%,126%,110%,101%,97.5%
COC(=O)C1=CO[C@@H](C)[C@@H]2CN3CCc4c([nH]c5cc(OC)ccc45)[C@@H]3C[C@H]12,94.8%,92.7%,94.3%,95.9%,95.6%,107%,100%,,94.5%,93.8%,93.2%,105%,99.9%,91.1%,103%,,109%,100%,
C[C@@]12CCCc3coc(c31)C(=O)c1cc3c(cc12)C(=O)C1=C(NCCS1(=O)=O)C3=O,-31.5% (active),-13.3% (active),,-13.1% (active),-28.3% (active),-89.3% (active),-12.6% (active),-23.9% (active),-12.3% (active),81.5%,-45.9% (active),-51.7% (active),-43.8% (active),-54.1% (active),-16.5% (active),-30.8% (active),4.16% (active),-47.2% (active),-83.5% (active)
CC[C@H](C)[C@H](NC(=O)[C@H]1CCCCN1C)C(=O)N(C)[C@H](C(=O)NC12CC(C(=O)N[C@@H](Cc3ccccc3)C[C@H](C)C(=O)OC)(C1)C2)C(C)C,104%,114%,,96.8%,98.4%,90.8%,104%,105%,118%,103%,85.7%,101%,107%,96.4%,99.5%,,104%,101%,108%
CN1C2CCC1[C@@H](COC(=O)c1ccccc1)[C@@H](O)C2 (stereo partly drawn),97.8%,105%,77.7%,103%,106%,103%,107%,,,110%,124%,143%,111%,97.3%,101%,105%,103%,111%,121%
C[C@]12CC[C@H]3[C@@H](CC=C4c5nc(-c6ccc(Br)cc6)sc5CC[C@@]43C)[C@@H]1CC[C@@H]2O,89.2%,98.2%,54.6%,106%,90%,95.1%,95.1%,99.1%,,,92.6%,82.8%,108%,87.2%,84.9%,110%,102%,103%,96.1%
COC[C@H]1OC(=O)c2coc3c2[C@@]1(C)C1=C(C3=O)[C@@H]2CCC(=O)[C@@]2(C)C[C@H]1OC(C)=O,42.2%,12.1%,58.8%,,-41.3% (active),53.2%,39.9%,-28% (active),,,,26.3%,53.4%,21.5%,45.7%,,51.2%,41.7%,60.3%
O=C1c2ccccc2C(=O)N1N1CC1c1ccccc1 (stereo not drawn),83.5%,77.9%,,112%,113%,101%,102%,95.4%,112%,104%,89.2%,99%,105%,84.1%,95.4%,103%,104%,107%,102%
C#Cc1cccc(Nc2nc(Cl)nc3cc(NC(=O)CF)ccc23)c1,80%,22.1%,103%,88.2%,78.7%,108%,81.5%,75.4%,,,79.5%,72.2%,35.4%,48.2%,42.4%,78.2%,40.1%,53.5%,-19.1% (active)
COC(=O)C1=CCCN(C)C1,105% and 97.6%,99.7% and 110%,,105%,94.9%,107% and 101%,111% and 110%,102% and 145%,104% and 117%,107% and 115%,101% and 113%,97.7%,111% and 110%,96.1% and 101%,102% and 108%,102% and 124%,117% and 109%,120% and 118%,98.9% and 96.1%
Cc1c2ccncc2c(C)c2c1[nH]c1ccccc12,-24.4% (active),-12.8% (active),,-14.2% (active),-90.8% (active),-29.7% (active),-4.52% (active),-66.2% (active),-47.3% (active),,-56.1% (active),,-64.1% (active),-15.9% (active),-57% (active),,-69.3% (active),-86% (active),-89.6% (active)
